The source made the active and inactive calls. How the source made its calls: active means hit-call score of the fitted dose curve at least 0.9, where 1 is the maximum; inactive means score below 0.9.
What follows are compounds tested on Matrix Metallopeptidase 1 (MMP1), MMP1 (gene 4312) (assay: BSK_hDFCGF_MMP1: BioMAP Diversity Plus: hDFCGF Assay for Matrix Metallopeptidase 1 (MMP1) Biomarker Activity (AID 2283064)). Conditions: primary human foreskin fibroblasts; actives raise or lower the signal.
Summary of the method: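 MMP1 levels quantified by ELISA 24 h after dosing human dermal fibroblast cultures, with parallel SRB total-protein staining for overt cytotoxicity. Data fitted in both directions against DMSO baseline.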

Compound	outcome	AC50
NC(=O)N(O)[C@@H]1COc2cc(OCc3ccccc3)ccc21	inactive	
c1ccc(C(O[C@@H]2CCCN(CCc3ccc4c(c3)OCO4)C2)c2ccccc2)cc1	inactive	
CCCOc1ccc(S(=O)(=O)N2CCN(CC)CC2)cc1-c1nc2c(CC)n(Cc3ccccn3)nc2c(=O)[nH]1	inactive	
CCCCOC(=O)c1ccccc1	inactive	
COS(C)(=O)=O	inactive	
CCCCC(CC)C(=O)OCCOCCOCCOC(=O)C(CC)CCCC (configuration not stated)	inactive	
O=S(=O)(O)c1ccc(N=Nc2c(O)ccc3cc(S(=O)(=O)O)ccc23)cc1	inactive	
Cn1c(=O)c2[nH]cnc2n(C)c1=O	inactive	
CCN(CC)C(=S)SSC(=S)N(CC)CC		3.27 µM (active)
OC[C@H]1O[C@@H]2O[C@H]3[C@H](O)[C@@H](O)[C@@H](O[C@H]4[C@H](O)[C@@H](O)[C@@H](O[C@H]5[C@H](O)[C@@H](O)[C@@H](O[C@H]6[C@H](O)[C@@H](O)[C@@H](O[C@H]7[C@H](O)[C@@H](O)[C@@H](O[C@H]1[C@H](O)[C@H]2O)O[C@@H]7CO)O[C@@H]6CO)O[C@@H]5CO)O[C@@H]4CO)O[C@@H]3CO	inactive	
OC(CCl)CCl	inactive	
C=CCc1cc(S(=O)(=O)c2ccc(O)c(CC=C)c2)ccc1O		31 µM (active)
c1ccc2c(c1)-c1cccc3c1c-2cc1ccccc13		6.72 µM (active)
CCCC(CCC)C(=O)O	inactive	
CC1(C)C(=O)N(Cl)C(=O)N1Cl	inactive	
Cc1ccc(S(=O)(=O)NC(=O)NN2CCCCCC2)cc1	inactive	
COc1cc2c(c(OC)c1OC)-c1ccc(OC)c(=O)cc1[C@@H](NC(C)=O)CC2		2.82 µM (active)
Cc1cccc(O)c1C	inactive	
C[C@@H](Oc1ccc(CNC(=O)c2cccnc2Oc2ccc3c(c2)OCO3)c(F)c1)C(=O)O	inactive	
CCCCCCCCN(C)C	inactive	
NCC(F)(F)C(F)(F)C(F)(F)C(F)(F)F	inactive	
NC(=O)NN=Cc1ccc([N+](=O)[O-])o1	inactive	
Cc1ncc([C@@H](CCCCCCc2ccc3c(n2)NCCC3)CC(=O)O)cn1	inactive	
Cn1cc[nH]c1=S	inactive	
OC(O)(C(F)C(O)(O)C(F)(F)F)C(F)(F)F	inactive	
CCCCCCCCCCCCCCCCOS(=O)(=O)O		16.6 µM (active)
c1ccc2ncccc2c1	inactive	

— PubChem BioAssay (EPA / NIEHS)
